Reference: PubChem BioAssay (NCI)
This is part of a sample that, as a whole, favours compounds with a hit. Of some 83,000 tested, about 20% had one in any assay.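 How to read the values: 0–100, growth inhibition (40 = 60% inhibited); 0, no net growth; -100 to 0, cell death (-40 = 40% of starting cells died; -100 = all dead).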 Values without a mark were called inactive. Active and inactive are the calls of the source. The calls were made as follows: active = growth percent below 10; inactive = the rest.

Experiments:
Assay in all cases: NCI-60 one-dose screen, 48 h (100 = growth as untreated, 0 = no growth, -100 = all killed)
BT-549 breast = conditions: 10 µM unless noted
MDA-MB-435 melanoma = conditions: 10 µM unless noted
SW-620 colon = conditions: 10 µM unless noted
MCF7 breast = conditions: 10 µM
HCT-116 colon = conditions: 10 µM unless noted
HCC-2998 colon = conditions: 10 µM unless noted
KM12 colon = conditions: 10 µM unless noted

Compound | growth (BT-549 breast) | growth (MDA-MB-435 melanoma) | growth (SW-620 colon) | growth (MCF7 breast) | growth (HCT-116 colon) | growth (HCC-2998 colon) | growth (KM12 colon)
COc1ccccc1N1CCN(C(CNS(=O)(=O)c2ccc(Cl)cc2)c2cccnc2)CC1 (stereo not given) | 84.9% | 86.6% | 101% | 78.3% | 82.6% | 88% | 61.4%
Nc1ccn(C2O[C@H](CO)[C@@H](O)[C@H]2O)c(=O)n1 (stereo not given in full) | 111% | 88.8% | 72.7% | 63.1% | 64.4% | 99% | 72.1%
COc1ccc(Cn2c(Br)c3c(c2-c2cc(OC)c(OC)c(OC)c2)CCc2sc(NC(C)=O)nc2-3)cc1 | 74.2% | -57% (active) | 20.5% | 16.3% | 40.7% | 70.2% | 30.4%
FC(F)(F)c1cccc(Nc2nc3ccccc3nc2Nc2cccc(C(F)(F)F)c2)c1 | 7.74% (active) | -71.8% (active) | -26.9% (active) | -57% (active) | -41.7% (active) | -55.1% (active) | -37.2% (active)
COc1ccc(CSc2nnc(SCC(=O)Nc3ccc(Cl)cc3)s2)cc1 | 69% | 67.2% | 52% | 63.8% | 70.8% | 72.6% | 44.8%
O=C1NC(=O)C(=Cc2cn(Cc3cn(Cc4ccc(Cl)cc4Cl)nn3)c3ccccc23)C(=O)N1 | 91.7% | 94.9% | 92.1% | 80% | 91.3% | 117% | 98.3%
O=c1c2cc(F)ccc2sc2c(NCCN3CCCC3)nc3ccccc3c12 | 86.7% | 23.2% | 19.1% | 30.4% | 39.1% | 30.9% | 39.5%
COc1ccc(C2=C(c3cccc(OC)c3)C(=O)c3ccc(C)nc3C2=O)cc1 | 57.5% | 32.2% | 23.6% | 23.7% | 11.2% | 84.6% | 28.6%
COc1cc(C2C(C#N)=C(N)OC3=C2C(=O)c2ccccc2C3=O)cc(OC)c1O (stereo not given) | 57.7% | -31% (active) | 13.4% | 20% | 22.5% | 45% | 14%
CN1C(=O)N(C)C2C1NN=c1s/c(=C\c3ccc(Cl)cc3Cl)c(=O)n12 (stereo not given) | 17.4% | -17% (active) | 27.8% | 17.7% | 8.45% (active) | 21.7% | 6.57% (active)
COc1cc(C2C(C#N)=C(N)OC3=C2C(=O)c2ccccc2C3=O)cc(OC)c1OC (stereo not given) | 41.4% | -19.7% (active) | 21.5% | 18.9% | 19.1% | 30.4% | 13.1%
CCCCCCCCCCCCCCn1cc(C2=C(c3coc4ccc(OC)cc34)C(=O)NC2=O)c2ccccc21 | 91.1% | 97.6% | 89.2% | 88.5% | 78% | 104% | 98%
Cc1ccc(C2CC(c3ccc(Nc4nc(NCCO)nc(Nc5ccc(Cl)cc5)n4)cc3)=NN2c2cc(Cl)cc(Cl)c2)cc1 (stereo not given) | 95.9% | 98.8% | 101% | 88.2% | 103% | 111% | 103%
CSc1nc2c(c(=O)n1C)N=C1c3ccccc3C(=O)C1C(c1ccccc1)N2 (stereo not given) | 82.3% | 7.03% (active) | 70.7% | 58.7% | 71.3% | 64.8% | 63.5%
CC1=CCC(OC(=O)C(C)(C)CCC(O)(C(=O)OC2(C(C)C)CCC3(C)OC3C2)C(C)C)(C(C)C)CC1 (stereo not given) | -88.6% (active) | -98% (active) | -62.1% (active) | -61.1% (active) | -41.2% (active) | -72.8% (active) | -79% (active)
COc1ccc(Cn2cc(Cn3c(=O)c(-c4nc5ccccc5[nH]4)cc4ccccc43)nn2)c(OC)c1OC | -12.2% (active) | -79.6% (active) | 16.9% | 17.1% | 5.1% (active) | -11.7% (active) | 4.44% (active)
CN(C)c1ccc(/C=C/c2ccnc3c(O)cccc23)cc1 | 17.8% | 18.6% | 21.6% | 18.2% | 18.6% | 55.7% | 16.2%
CC(C)Cn1c2c(c(=S)[nH]c1=O)CCC2 | 108% | 98.9% | 93.6% | 109% | 105% | 123% | 105%

Compound | growth (BT-549 breast) | growth (MDA-MB-435 melanoma) | growth (SW-620 colon) | growth (MCF7 breast) | growth (HCT-116 colon) | growth (HCC-2998 colon) | growth (KM12 colon)
Cc1ccc(CN2CCC(C(=O)Nc3ccc(-c4cc5ccccc5[nH]4)cc3)CC2)o1 | 72.5% | 58.9% | 66% | 64.1% | 49.9% | 79.4% | 24.4%
CCOC(=O)c1sc(-c2ccc(OS(=O)(=O)c3ccc(Br)s3)c(C=O)c2)nc1C | 9.16% (active) | -12.1% (active) | 7.65% (active) | 0.976% (active) | 2.52% (active) | 82.5% | 6.21% (active)
COc1ccc(OC)c(/C=C/C(=O)c2c(C)nc3ccccc3c2/C=C/c2ccccc2)c1 | 59% | 46.4% | 36.5% | 19.8% | 34.1% | 93.6% | 69.4%
COc1cc(CNC(=O)c2ccsc2Nc2ccnc(C(F)(F)F)c2)ccc1O | 103% | 101% | 100% | 113% | 101% | 109% | 104%
CCC1=C[C@]2(C3CC(=O)N(c4ccccc4)C3=O)CC(C(C)(C)C)C[C@@H]2[C@@H]2C(=O)N(c3ccccc3)C(=O)[C@H]12 (stereo not given in full) | 86.5% | 85.9% | 88.4% | 80.7% | 68.1% | 103% | 85.9%
CCOC(=O)c1cc2c(n1Cc1ccccc1OC)-c1oncc1CCC2 | 54.9% | -1.95% (active) | 23.8% | 14% | 29.5% | 53.6% | 41.9%
COc1ccc(N)c(-c2cc3c(c4c2[nH]c2ccc(OC)cc24)CCCC3)c1 | 74.6% | 93.6% | 83.3% | 69.1% | 58.4% | 104% | 80.2%
CCOC(=O)c1cnc2ccc(Cl)cc2c1NCCCN(C)C | 31.6% | 19.6% | 14.6% | 7.48% (active) | 12.4% | -13.2% (active) | 17.5%
Cc1ccc(OCCCCCCNCCO)c(C)c1 | 27.6% | 15.2% | 18.1% | 9.1% (active) | 19.1% | -6.64% (active) | 15.1%
NCCCNc1nc2ccccc2c2c(=O)c3cc(F)ccc3sc12 | 81.1% | -91% (active) | -83.5% (active) | -69.8% (active) | -78.2% (active) | -68.8% (active) | -73.7% (active)
COc1ccc(CCN2C(=O)/C(=C/c3ccc(C4Oc5ccccc5C5CC(c6cccc(OC)c6)=NN54)cc3)SC2=S)cc1 (stereo not given) | 108% | 104% | 98.4% | 93% | 102% | 98.6% | 105%
O=C(Cc1ccccc1)NC(c1ccc(Cl)cc1)c1c(O)ccc2ccccc12 (stereo not given) | 50% | 6.36% (active) | 17.5% | 8.18% (active) | 2.62% (active) | 24.8% | 15.1%
O=NN(Cc1cccnc1)C(=O)NC1CCCCC1 | 112% | 108% | 107% | 92.9% | 104% | 107% | 109%
COc1ccc(OC)c(N(CCN2C(=O)c3ccccc3C2=O)C(=O)CCl)c1 | 92.4% | 81.5% | 96.4% | 78.8% | 89% | 111% | -11.3% (active)
COc1ccc2[nH]c(O)c(N=NC(=O)c3oc4ccccc4c3C)c2c1 | 70.1% | 28.9% | 35.1% | 22.9% | -28.6% (active) | 45.5% | 43.8%
O=c1cc(-c2ccccc2)oc2cc(OCc3cn(Cc4ccc(F)cc4)nn3)cc(OCc3cn(Cc4ccc(F)cc4)nn3)c12 | 18.8% | 40.9% | 60.3% | 53.3% | 18.2% | 74.1% | 43.3%
COc1cc2c(cc1OC)C(=O)C(CC1CCN(C(=O)Nc3ccc(C)cc3)CC1)C2 (stereo not given) | 96.6% | 97.7% | 94.6% | 90.4% | 97.4% | 116% | 94.3%
